# Reference: PubChem BioAssay
# Records with an inconclusive call do not appear. Active and inactive are the calls of the source. Rule as the data show it, unless noted: active = inhibition above about 80%; inactive = the rest.
# Columns and labels:
# [1] = liver-stage malaria parasite growth inhibition, primary screen, cell-based, HepG2, luciferase luminescence, HepG2 viability (AID 624349; in the data active = parasite load remaining mostly below about 12%, no sharp cut-off; inactive = mostly above about 10%;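 also: 100% = mean of DMSO negative control wells on the same plate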); conditions: P. berghei liver stage in HepG2, luciferase luminescence, concentration not given here; parasite load remaining: stronger effect = lower value; viability: measured here: HepG2 viability without parasites
# [2] = differential killing of epithelial or mesenchymal cells, primary screen, imaging, PC-3E GFP, TEM4-18 mCherry, co-culture (AID 1345086;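 active = compounds killing one labelled cell type while sparing the other, by normalised counts and ratio limits, not self-fluorescent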;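 also: cells exposed to compound for 72 h before imaging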;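 as to red/green cell ratio (normalised): normalised mesenchymal count divided by normalised epithelial count so high means epithelial killing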); conditions: imaging cell counts, at 1 µM
# [3] = growth inhibition of DIPG glioma cells, dose response, cell-based, SU-DIPG-XVII, MIPE5.0, CellTiter-Glo, qHTS (AID 1347060; cut-off not given, nearly all actives have AC50 up to about 26 µM;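 also: cells exposed to compound for 48 hours before viability readout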); conditions: SU-DIPG-XVII viability, CellTiter-Glo ATP luminescence
# [4] = growth inhibition of DIPG glioma cells, dose response, cell-based, SU-DIPG-XIII, MIPE5.0, CellTiter-Glo, qHTS (AID 1347064; cut-off not given, nearly all actives have AC50 up to about 23 µM;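 also: cells exposed to compound for 48 hours before the viability read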); conditions: SU-DIPG-XIII viability, CellTiter-Glo ATP luminescence
# [5] = viability loss in pontine glioma line – cell-based, SU-DIPG-XXV, MIPE5.0, CellTiter-Glo, qHTS, dose response (AID 1347065; cut-off not given, nearly all actives have AC50 up to about 26 µM;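 also: cells exposed to compound for 48 hours before ATP readout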); conditions: CellTiter-Glo ATP luminescence
# [6] = JHH-DIPG-1 glioma cell viability, MIPE5.0 library, CellTiter-Glo luminescence, qHTS (AID 1347067; cut-off not given, nearly all actives have AC50 up to about 26 µM;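 also: cells exposed to compound for 48 hours before readout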); conditions: JHH-DIPG-1 glioma viability, CellTiter-Glo ATP luminescence
# [7] = sensitizers of A549 cells to miR-34 induction, primary screen, imaging, A549 dox-inducible miR-34, nuclei and caspase counts (AID 1347080;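 active = compounds whose cell count with miR-34 switched on is under 0.7 times the count with it off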); conditions: A549 miR-34 inducible, Hoechst nuclei count, 48 h
# [8] = survival rescue of mitochondrial mutant cells in low glucose, primary screen, MELAS cybrids, Rieske KO mouse fibroblasts, CellTiter-Glo (AID 1508586;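 active = mean z-score across replicates of 1.96 or higher in either the MELAS or the Rieske mutant cell line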;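 also: z relative to plate mean and SD of compound and empty wells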)
# [9] = target: NAD(+) hydrolase SARM1 (Homo sapiens) (UniProt Q6SZW1); assay: SARM1 TIR NADase inhibitors, cell lysate, NAD-Glo luminescence (AID 1508614;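 active = compound whose remaining NAD level is above about 45 nM, limit read from the data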;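 also: higher remaining NAD means stronger inhibition of SARM1 NADase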); conditions: SAM-TIR HEK293T lysate NADase, at 1 µM, stronger effect = higher value
# [10] = viability rescue of complex I mutant cybrids, primary screen, cell-based, galactose medium, ATP luminescence (AID 1645843;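 active = z-score of at least 1.8 in each of two replicates, scored against plate mean and spread of sample wells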;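 also: positive z means more ATP and so rescue of galactose-driven cybrid death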); conditions: complex I mutant cybrid cells, 72 h, stronger effect = higher value
# [11] = LFS_MB_P medulloblastoma growth inhibition, cell-based, chromothripsis tumors, cisplatin or BGB combos (AID 1671449); conditions: LFS_MB_P medulloblastoma cells;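 also: cells exposed for 96 hours; 0% = vehicle DMSO and 100% = killing by high DMSO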
# [12] = HDN33 neuroblastoma growth inhibition, cell-based, chromothripsis tumors, cisplatin or BGB combos (AID 1671450); conditions: HDN33 neuroblastoma cells, stronger effect = higher value;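 also: cells exposed to compound for four days; 0% = vehicle DMSO and 100% = cell killing by high DMSO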
# [13] = ICB984 medulloblastoma cell growth inhibition, synergistic combos for chromothripsis tumors, cisplatin or BGB combos (AID 1671451; call rule not given here;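 also: cells exposed for 96 hours before readout; 0% = vehicle DMSO and 100% = killing by high DMSO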); conditions: ICB984 medulloblastoma cells, drug combinations, stronger effect = higher value
# [14] = LFS_MB_1R medulloblastoma cell growth inhibition, synergistic combos for chromothripsis tumors, cisplatin or BGB combos (AID 1671452); conditions: LFS_MB_1R medulloblastoma cells, stronger effect = higher value;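 also: cells exposed for 96 hours before readout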
# [15] = HTB85 osteosarcoma cell growth inhibition, synergistic combos for chromothripsis tumors, BGB or cisplatin IC20 combos (AID 1671453); conditions: HTB85 osteosarcoma cells, drug combinations, stronger effect = higher value;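 also: cells exposed for 96 hours before readout; 0% = vehicle DMSO and 100% = high DMSO killing control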
# [16] = CRL2098 osteosarcoma cell growth inhibition, synergistic combos for chromothripsis tumors, BGB or cisplatin IC20 combos (AID 1671454); conditions: CRL2098 osteosarcoma cells, drug combinations, stronger effect = higher value;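 also: cells exposed for 96 h before readout; 0% = vehicle DMSO and 100% = killing by high DMSO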
# [17] = HD-MB03 medulloblastoma cell growth inhibition, synergistic combos for chromothripsis tumors, BGB or cisplatin IC20 combos (AID 1671455; in the data active = inhibition above about 83%;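 also: 0% = vehicle DMSO and 100% = high DMSO as cytotoxic control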); conditions: HD-MB03 medulloblastoma cells, stronger effect = higher value
# [18] = UWB1.289 ovarian carcinoma cell growth inhibition, synergistic combos for chromothripsis tumors, BGB or cisplatin combos (AID 1671456); conditions: UWB1.289 ovarian carcinoma cells, stronger effect = higher value;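 also: cells exposed to compound for four days; 0% = vehicle DMSO and 100% = killing by high DMSO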
# [19] = LFS_MB_2R medulloblastoma cell growth inhibition, synergistic combos for chromothripsis tumors, cisplatin combos (AID 1671457); conditions: LFS_MB_2R medulloblastoma cells, stronger effect = higher value;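 also: cells exposed to compound for four days before readout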
# [20] = MDA-MB-436 breast carcinoma cell growth inhibition, synergistic combos for chromothripsis tumors, BGB or cisplatin combos (AID 1671458; call rule not given here;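 also: cells exposed for 96 hours; 0% = vehicle DMSO and 100% = killing by high DMSO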); conditions: MDA-MB-436 breast carcinoma growth inhibition, drug combinations, stronger effect = higher value
# [21] = UWB1.289_BRCA1 ovarian cancer growth, cell-based, BGB or cisplatin combinations (AID 1671459); conditions: UWB1.289 BRCA1 ovarian carcinoma, drug combinations, stronger effect = higher value
# [22] = human astrocyte viability loss, single and combined drugs, cytotoxicity control for chromothriptic childhood tumor combination screen, cell-based, BGB or cisplatin IC20 combos (AID 1671460); conditions: Human astrocytes, drug combinations, stronger effect = higher value;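 also: cells exposed to compounds for 96 hours before viability readout; 0% = vehicle and 100% = killing control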
# [23] = growth inhibition of BT084 medulloblastoma cells, cell-based, ICGC_MB145, cisplatin and BGB IC40 combos (AID 1671461); conditions: drug combinations, stronger effect = higher value;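 also: cells exposed to drugs for 96 hours; 0% = vehicle DMSO and 100% = high DMSO full killing control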
# [24] = growth inhibition of RCMB18 medulloblastoma cells, cell-based, cisplatin and BGB IC40 combos (AID 1671462); conditions: stronger effect = higher value;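 also: cells exposed to compound for four days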
# [25] = growth inhibition of CRL1545 osteosarcoma cells, cell-based, cisplatin and BGB IC20 combos (AID 1671464); conditions: stronger effect = higher value;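 also: cells exposed to compound for 96 hours before readout; 0% = vehicle DMSO and 100% = high DMSO killing control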
# [26] = measured here: combination with BGB IC40, at 0.05 µM
# [27] = measured here: with BGB IC20 combination, at 0.5 µM
# [28] = measured here: with cisplatin IC20 combination, at 0.5 µM
# [29] = measured here: combination with cisplatin, at 0.5 µM
# [30] = measured here: combination with cisplatin, at 5 µM
# Sequence of NAD(+) hydrolase SARM1 (Homo sapiens) (Q6SZW1 whole entry, looked up): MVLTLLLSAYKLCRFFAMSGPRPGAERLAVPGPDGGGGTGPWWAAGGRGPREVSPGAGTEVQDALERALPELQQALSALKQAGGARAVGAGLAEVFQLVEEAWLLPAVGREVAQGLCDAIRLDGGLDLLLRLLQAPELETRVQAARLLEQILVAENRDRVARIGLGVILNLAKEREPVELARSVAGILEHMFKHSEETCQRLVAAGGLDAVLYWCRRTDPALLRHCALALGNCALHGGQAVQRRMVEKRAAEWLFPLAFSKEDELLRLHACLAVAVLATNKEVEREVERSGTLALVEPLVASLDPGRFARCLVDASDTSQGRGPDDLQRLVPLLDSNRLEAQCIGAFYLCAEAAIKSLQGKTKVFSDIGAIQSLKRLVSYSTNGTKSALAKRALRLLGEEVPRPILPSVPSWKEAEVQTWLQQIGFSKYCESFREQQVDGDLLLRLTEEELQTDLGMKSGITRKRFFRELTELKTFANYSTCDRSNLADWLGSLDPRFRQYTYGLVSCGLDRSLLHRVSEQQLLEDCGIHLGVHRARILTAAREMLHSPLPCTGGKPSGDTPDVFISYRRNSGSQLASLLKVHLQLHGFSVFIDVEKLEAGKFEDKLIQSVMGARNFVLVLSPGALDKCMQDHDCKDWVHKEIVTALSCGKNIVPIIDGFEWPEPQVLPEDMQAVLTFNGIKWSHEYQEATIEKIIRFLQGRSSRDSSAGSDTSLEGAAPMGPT
smiles,measurement,setting,value
Cc1c(-c2cnccn2)ssc1=S,parasite load remaining,[1],10.1% (inactive)
same,viability,[1],65%
same,red/green cell ratio (normalised),"[2]; actives lie on both sides, counts scaled to control wells, 1 = unselective",1.09 (inactive)
same,normalised cell number,[2]; measured here: epithelial PC-3E GFP cell survival,0.9
same,normalised cell number,[2]; measured here: mesenchymal TEM4-18 mCherry cell survival,0.98
same,AC50,[3],10.5 µM (active)
same,AC50,[4],10.5 µM (active)
same,AC50,[5],11.8 µM (active)
same,AC50,[6],14.8 µM (active)
same,fold change,"[7]; stronger effect = lower value, cell number ratio, induced over uninduced",0.88 (inactive)
same,fold change,[7]; measured here: relative caspase fold change +Dox/-Dox,1.25
same,cell count,"[7]; measured here: total cells with miR-34 induction, stronger effect = lower value",9050
same,cell count,[7]; measured here: total cells without miR-34 induction,10300
same,z-score,"[8]; MELAS cybrid survival, CellTiter-Glo 48 h, stronger effect = higher value",0.683 (inactive)
same,z-score,"[8]; Rieske KO mouse fibroblast survival, CellTiter-Glo 72 h",-0.106
same,remaining NAD,[9],10 nM (inactive)
same,z-score,[10],-0.085 (inactive)
same,inhibition,"[11]; at 0.5 µM, stronger effect = higher value",-20.5% (inactive)
same,inhibition,"[11]; measured here: combination with BGB IC20, at 0.005 µM",-19.2%
same,inhibition,"[11]; measured here: combination with BGB IC40, at 0.005 µM",-19%
same,inhibition,[11]; [26],-17.6%
same,inhibition,"[11]; measured here: combination with cisplatin, at 0.5 µM, stronger effect = higher value",-32.1%
same,inhibition,"[11]; measured here: combination with cisplatin, at 5 µM, stronger effect = higher value",-10.5%
same,inhibition,"[12]; BGB combo, at 5 µM",-58.5%
same,inhibition,[12]; at 0.5 µM,-42% (inactive)
same,inhibition,"[12]; cisplatin combo, at 5 µM",-70%
same,inhibition,[12]; [27],-31.4%
same,inhibition,[12]; [28],-48.3%
same,inhibition,"[12]; single agent, at 5 µM",-46.9%
same,inhibition,"[13]; BGB IC20 combo, at 0.005 µM",-28.8%
same,inhibition,"[13]; BGB IC40 combo, at 0.005 µM",-23.8%
same,inhibition,"[13]; BGB IC40 combo, at 0.05 µM",-8.66%
same,inhibition,[13]; at 0.5 µM,-19.7% (inactive)
same,inhibition,"[13]; cisplatin combo, at 0.05 µM",-8.66%
same,inhibition,"[13]; cisplatin combo, at 0.5 µM",-33.7%
same,inhibition,"[13]; cisplatin combo, at 5 µM",-21.2%
same,inhibition,"[13]; measured here: 5 uM single agent, at 5 µM",-0.147%
same,inhibition,[14]; at 0.5 µM,-48.5% (inactive)
same,inhibition,[14]; [26],12.7%
same,inhibition,[14]; [29],-42.8%
same,inhibition,[14]; [30],-46.1%
same,inhibition,[15]; at 0.5 µM,-26% (inactive)
same,inhibition,"[15]; measured here: with BGB IC20, at 0.5 µM",-48%
same,inhibition,"[15]; measured here: with BGB IC20, at 5 µM",-29.8%
same,inhibition,"[15]; measured here: with cisplatin IC20, at 0.5 µM",-19.3%
same,inhibition,"[15]; measured here: with cisplatin IC20, at 5 µM",6.84%
same,inhibition,"[15]; single agent, at 5 µM",-28%
same,inhibition,[16]; at 0.5 µM,-91.2% (inactive)
same,inhibition,"[16]; measured here: combination with BGB at IC20, at 0.5 µM",-80.8%
same,inhibition,"[16]; measured here: combination with cisplatin at IC20, at 0.5 µM",-109%
same,inhibition,[17]; at 0.5 µM,-13% (inactive)
same,inhibition,"[17]; measured here: combo with BGB at IC20, at 0.5 µM",-1.23%
same,inhibition,"[17]; measured here: combo with cisplatin at IC20, at 0.5 µM",-23%
same,inhibition,[18]; at 0.5 µM,-15.7% (inactive)
same,inhibition,"[18]; measured here: inhibition with BGB combination, at 0.05 µM",-24.2%
same,inhibition,"[18]; measured here: inhibition with cisplatin combination, at 0.05 µM",3.36%
same,inhibition,[19]; at 0.5 µM,-15.7% (inactive)
same,inhibition,[19]; [29],-6.9%
same,inhibition,[19]; [30],-12.4%
same,inhibition,[20]; at 0.5 µM,-20.6% (inactive)
same,inhibition,"[20]; measured here: BGB combination, at 0.5 µM",-19.7%
same,inhibition,"[20]; measured here: BGB combination, at 5 µM",-36%
same,inhibition,"[20]; measured here: cisplatin combination, at 0.5 µM",-33%
same,inhibition,"[20]; measured here: cisplatin combination, at 5 µM",-12.1%
same,inhibition,"[21]; BGB combination, concentration series, at 5 µM",-4.42%
same,inhibition,[21]; at 0.5 µM,-14.9% (inactive)
same,inhibition,"[21]; cisplatin combination, concentration series, at 5 µM",-10.4%
same,inhibition,[22]; at 0.5 µM,0.12% (inactive)
same,inhibition,"[22]; measured here: combo with BGB IC20, at 0.5 µM",-4.93%
same,inhibition,"[22]; measured here: combo with cisplatin IC20, at 0.5 µM",-9.68%
same,inhibition,[23]; at 0.5 µM,-10.9% (inactive)
same,inhibition,"[23]; cisplatin combination, at 0.5 µM",-13.8%
same,inhibition,"[23]; cisplatin combination, at 5 µM",-45.9%
same,inhibition,"[23]; measured here: BGB IC40 combination 0.05 uM, at 0.05 µM",2.43%
same,inhibition,"[23]; single agent, at 5 µM",-13.6%
same,inhibition,[24]; at 0.5 µM,-21% (inactive)
same,inhibition,"[24]; cisplatin combo, at 5 µM",-46.1%
same,inhibition,"[24]; measured here: BGB IC40 combination, at 0.05 µM",-10.6%
same,inhibition,[24]; [29],-54.1%
same,inhibition,"[24]; single agent, at 5 µM",-29.2%
same,inhibition,[25]; at 0.5 µM,-60.7% (inactive)
same,inhibition,[25]; [27],-51%
same,inhibition,[25]; [28],-65.5%
same,inhibition,"[25]; single agent, at 0.05 µM",-3.94%
same,inhibition,"[25]; single agent, at 5 µM",-64.9%
